# From PubChem BioAssay
# Where “and” joins values, the source holds several entries; their conditions need not be identical. Equal entries are not always repeated. Records with an inconclusive call do not appear. Calls of active or inactive are those of the source.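 How the source made its calls, unless noted: active means compounds killing one labelled cell type while sparing the other, by normalised counts and ratio limits, not self-fluorescent; inactive means the rest.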
# Columns and labels:
# [1] = differential killing of epithelial or mesenchymal cells, primary screen, imaging, PC-3E GFP, TEM4-18 mCherry, co-culture (AID 1345086); conditions: imaging cell counts, at 1 µM; for red/green cell ratio (normalised): actives lie on both sides;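 on all read-outs here: cells exposed to compound for 72 h before imaging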;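 on red/green cell ratio (normalised): normalised mesenchymal count divided by normalised epithelial count so high means epithelial killing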
# [2] = system: Aerobactin synthetase IucA (Klebsiella pneumoniae hvKP1); assay: Biochemical IucA enzyme inhibition primary screen of the Spectrum library (AID 1346200; call rule not given here;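 further: 100% = wells without compound and 0% = wells lacking enzyme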); conditions: malachite green pyrophosphate, A620, at 8 µM, stronger effect = lower value
# [3] = circadian clock period modulators, cell-based, LOPAC library, luminescence reporter (AID 2774; call rule not given here;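 further: values are relative to mean of DMSO wells on each plate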); conditions: circadian reporter cells, at 7 µM, actives lie on both sides
# [4] = hESC survival regulators, cell-based (AID 493140; call rule not given here;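 further: cells exposed to compounds for four days before counting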); conditions: human embryonic stem cell survival screen; stronger effect = higher value
# [5] = liver-stage malaria parasite growth inhibition, primary screen, cell-based, HepG2, luciferase luminescence, HepG2 viability (AID 624349; in the data active means parasite load remaining mostly below about 12%, no sharp cut-off; inactive means mostly above about 10%;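 further: 100% = mean of DMSO negative control wells on the same plate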); conditions: P. berghei liver stage in HepG2, luciferase luminescence, concentration not given here; parasite load remaining: stronger effect = lower value; viability: measured here: HepG2 viability without parasites
# [6] = system: Hepatitis C virus NS3 helicase; assay: HCV NS3 helicase inhibitors, primary screen, biochemical, fluorescence polarization, LOPAC1280 library (AID 687035; in the data active means inhibition above about 37%); conditions: Purified HCV NS3 helicase, Cy5-dT15 ssDNA binding fluorescence polarization; stronger effect = higher value; concentration not given here
# [7] = Cy5 fluorescence quenching or enhancement artefacts, artefact control for HCV NS3 helicase inhibitor project, biochemical, LOPAC1280 (AID 687037; call rule not given here); conditions: Cy5-DNA-NS3h complex fluorescence interference counterscreen
# [8] = system: Aerobactin synthetase IucA (Klebsiella pneumoniae); assay: IucA aerobactin synthetase inhibitors, biochemical, Tocris library, absorbance (AID 1345561; call rule not given here;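 further: 100% = enzyme without compound and 0% = no enzyme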); conditions: purified IucA enzyme assay, absorbance (OD) read-out; stronger effect = lower value;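 tested at 8 µM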
# [9] = system: Aerobactin synthetase IucA (Klebsiella pneumoniae, hypervirulent); assay: IucA enzyme inhibition, biochemical, LOPAC library, absorbance readout (AID 1346212; call rule not given here;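 further: 100% = no compound wells and 0% = no enzyme wells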); conditions: IucA enzyme assay, absorbance (OD) readout; stronger effect = lower value;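 tested at 8 µM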
# [10] = phospholipid biosynthesis inhibitors in animal cells, primary screen, cell-based, LOPAC library, screen 4 (AID 1347384; call rule not given here); conditions: phospholipid biosynthesis inhibition screen, at 10 µM
# [11] = survival rescue of mitochondrial mutant cells in low glucose, primary screen, MELAS cybrids, Rieske KO mouse fibroblasts, CellTiter-Glo (AID 1508586;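 active means mean z-score across replicates of 1.96 or higher in either the MELAS or the Rieske mutant cell line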;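 further: z relative to plate mean and SD of compound and empty wells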)
# [12] = sensitizers of A549 cells to miR-34 induction, primary screen, imaging, A549 dox-inducible miR-34, nuclei and caspase counts (AID 1347080;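 active means compounds whose cell count with miR-34 switched on is under 0.7 times the count with it off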); conditions: A549 miR-34 inducible, Hoechst nuclei count, 48 h
# [13] = molecular target: ATP-dependent translocase ABCB1 (Homo sapiens) (UniProt P08183); assay: MDR1 (ABCB1) efflux transporter inhibition, cell-based (AID 377; in the data active means fluorescence slope change above about 50%); conditions: MDR1-expressing cells, fluorescent substrate accumulation slope; stronger effect = higher value; concentration not given here
# ATP-dependent translocase ABCB1 (Homo sapiens), sequence (P08183 whole entry, looked up): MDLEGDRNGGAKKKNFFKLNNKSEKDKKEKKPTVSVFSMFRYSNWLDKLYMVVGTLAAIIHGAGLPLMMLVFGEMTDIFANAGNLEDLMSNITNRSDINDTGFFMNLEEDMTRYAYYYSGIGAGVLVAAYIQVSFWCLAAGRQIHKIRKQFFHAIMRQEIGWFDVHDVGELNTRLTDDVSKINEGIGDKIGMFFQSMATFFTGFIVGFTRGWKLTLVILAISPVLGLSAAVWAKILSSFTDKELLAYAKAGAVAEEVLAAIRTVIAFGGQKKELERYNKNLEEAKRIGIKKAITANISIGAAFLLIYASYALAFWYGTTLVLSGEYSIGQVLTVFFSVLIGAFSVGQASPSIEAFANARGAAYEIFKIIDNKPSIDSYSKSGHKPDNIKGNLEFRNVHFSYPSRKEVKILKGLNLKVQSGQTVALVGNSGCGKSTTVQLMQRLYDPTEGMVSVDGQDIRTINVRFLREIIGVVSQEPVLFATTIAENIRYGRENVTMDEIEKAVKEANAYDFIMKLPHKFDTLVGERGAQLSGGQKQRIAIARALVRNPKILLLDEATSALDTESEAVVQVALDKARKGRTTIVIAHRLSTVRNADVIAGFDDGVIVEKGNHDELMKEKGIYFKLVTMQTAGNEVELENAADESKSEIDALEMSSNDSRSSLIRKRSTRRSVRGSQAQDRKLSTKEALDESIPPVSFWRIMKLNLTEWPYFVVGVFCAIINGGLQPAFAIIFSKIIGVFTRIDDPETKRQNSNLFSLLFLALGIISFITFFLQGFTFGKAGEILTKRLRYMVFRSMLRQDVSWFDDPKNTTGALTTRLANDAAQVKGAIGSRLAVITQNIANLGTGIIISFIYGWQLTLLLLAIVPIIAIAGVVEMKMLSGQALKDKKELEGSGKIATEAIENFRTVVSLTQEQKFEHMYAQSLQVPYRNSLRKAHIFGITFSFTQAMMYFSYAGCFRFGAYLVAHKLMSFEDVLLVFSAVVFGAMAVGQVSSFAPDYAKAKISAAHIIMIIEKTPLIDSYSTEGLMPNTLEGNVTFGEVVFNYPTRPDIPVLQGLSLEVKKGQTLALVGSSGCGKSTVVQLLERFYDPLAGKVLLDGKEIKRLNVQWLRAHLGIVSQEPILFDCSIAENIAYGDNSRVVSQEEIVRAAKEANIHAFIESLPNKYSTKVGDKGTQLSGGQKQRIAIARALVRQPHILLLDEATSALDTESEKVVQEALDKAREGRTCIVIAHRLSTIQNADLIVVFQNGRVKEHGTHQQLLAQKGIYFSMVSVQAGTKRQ
# [14] = inhibitors of Cryptococcus chitosan production, flow cytometry, Cibacron Brilliant Red staining (AID 1347148; call rule not given here;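 further: compound exposure lasted three days at 37 degrees C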); conditions: Cryptococcus neoformans chitosan, stronger effect = lower value; at 10 µM unless noted
# [15] = viability rescue of complex I mutant cybrids, primary screen, cell-based, galactose medium, ATP luminescence (AID 1645843;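 active means z-score of at least 1.8 in each of two replicates, scored against plate mean and spread of sample wells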;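 further: positive z means more ATP and so rescue of galactose-driven cybrid death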); conditions: complex I mutant cybrid cells, 72 h, stronger effect = higher value
# [16] = counts scaled to control wells, 1 = unselective
# [17] = measured here: epithelial PC-3E GFP cell survival
# [18] = measured here: mesenchymal TEM4-18 mCherry cell survival
# [19] = MELAS cybrid survival, CellTiter-Glo 48 h, stronger effect = higher value
# [20] = Rieske KO mouse fibroblast survival, CellTiter-Glo 72 h
compound,measurement,setting,value
C[N+]12CC(C[C@H]1c1cccnc1)C2,red/green cell ratio (normalised),[1]; [16],1.02 (inactive)
same,normalised cell number,[1]; [17],1.14
same,normalised cell number,[1]; [18],1.16
CCC(C)[C@H]1O[C@]2(C=C[C@@H]1C)C[C@@H]1C[C@@H](C/C=C(\C)[C@@H](OC3C[C@H](OC)C(O[C@H]4C[C@H](OC)[C@@H](O)[C@H](C)O4)[C@H](C)O3)[C@@H](C)/C=C/C=C3\COC4[C@H](O)C(C)=C[C@@H](C(=O)O1)[C@]34O)O2 (stereo not given in full),red/green cell ratio (normalised),[1]; [16],0.68 (inactive)
same,normalised cell number,[1]; [17],0.88
same,normalised cell number,[1]; [18],0.6
Cc1ncc(C[n+]2csc(CCO)c2C)c(=O)[nH]1,red/green cell ratio (normalised),[1]; [16],0.81 (inactive)
same,normalised cell number,[1]; [17],1.27
same,normalised cell number,[1]; [18],1.03
O=C(O)COc1ccc(O)cc1,red/green cell ratio (normalised),[1]; [16],1.05 (inactive)
same,normalised cell number,[1]; [17],1.09
same,normalised cell number,[1]; [18],1.15
C[N+]1(C)CCc2cc3c(cc2[C@H]1C1OC(=O)c2c1ccc1c2OCO1)OCO3 (stereo not given in full),red/green cell ratio (normalised),[1]; [16],0.88 (inactive)
same,normalised cell number,[1]; [17],1.35
same,normalised cell number,[1]; [18],1.18
same,activity remaining,[2],129% (inactive)
COc1cc([C@@H]2c3cc4c(cc3[C@H](OC(C)=O)C3COC(=O)[C@H]32)OCO4)cc(OC)c1OC (stereo not given in full),red/green cell ratio (normalised),[1]; [16],1.07 (inactive)
same,normalised cell number,[1]; [17],0.19
same,normalised cell number,[1]; [18],0.2
CC1NCCc2cc(O)c(O)cc21 (stereo not given),red/green cell ratio (normalised),[1]; [16],0.96 (inactive)
same,normalised cell number,[1]; [17],1.11
same,normalised cell number,[1]; [18],1.06
C[N+]12CC[C@@]34c5ccccc5N5C(=O)CC6OCC=C(C1)[C@@H](CC32)[C@@H]6C54 (stereo not given in full),red/green cell ratio (normalised),[1]; [16],1.07 (inactive)
same,normalised cell number,[1]; [17],0.95
same,normalised cell number,[1]; [18],1.01
C[C@]12CCC(=O)C=C1CCC1C2CC[C@@]2(C)C1CC[C@H]2O (stereo not given in full),red/green cell ratio (normalised),[1],1.17 (inactive)
same,normalised cell number,[1]; [17],0.92
same,normalised cell number,[1]; [18],1.08
C[C@]12CCC3C(CC[C@H]4C[C@H](O)CC[C@]34C)C1CCC2=O (stereo not given in full),red/green cell ratio (normalised),[1],1.16 (inactive)
same,normalised cell number,[1]; [17],0.84
same,normalised cell number,[1]; [18],0.97
CN(CCC(N)CC(=O)N[C@H]1C=CC(n2ccc(N)nc2=O)O[C@@H]1C(=O)O)C(=N)N (stereo not given in full),red/green cell ratio (normalised),[1]; [16],0.77 (inactive)
same,normalised cell number,[1]; [17],1.2
same,normalised cell number,[1]; [18],0.93
same,activity remaining,[2],109% (inactive)
CCCN1CCC[C@@H]2Cc3[nH]ncc3C[C@H]21,period change,[3],-0.035 hour (inactive) and -0.145 hour (inactive)
same,survival,[4],16 (inactive)
same,parasite load remaining,[5],75.7% (inactive) and 34.7% (inactive)
same,viability,[5],68.7% and 143%
same,inhibition,[6],-2% (inactive) and -1% (inactive)
same,fluorescence ratio (interference),[7],1 (inactive)
same,red/green cell ratio (normalised),[1],1.24 (inactive)
same,normalised cell number,[1]; [17],0.89
same,normalised cell number,[1]; [18],1.1
same,remaining activity,[8],126% (inactive)
same,remaining activity,[9],117% (inactive)
same,outcome,[10],inactive
same,z-score,[11]; [19],0.372 (inactive)
same,z-score,[11]; [20],-0.161
C[CH2][Hg+].O=C([O-])c1ccccc1[S-].[Na+],red/green cell ratio (normalised),[1]; [16],0.36 (inactive)
same,normalised cell number,[1]; [17],0.18
same,normalised cell number,[1]; [18],0.06
CN1C(=O)c2ccccc2NC(=O)[C@@H]1Cc1ccccc1,red/green cell ratio (normalised),[1]; [16],1.03 (inactive)
same,normalised cell number,[1]; [17],1.1
same,normalised cell number,[1]; [18],1.13
CC(=O)O[C@@H]1CC2C(C)(C)C(=O)C=C[C@]2(C)C2CC[C@]3(C)C(=CC(=O)O[C@H]3c3ccoc3)[C@@]21C (stereo not given in full),red/green cell ratio (normalised),[1],1.01 (inactive)
same,normalised cell number,[1]; [17],0.98
same,normalised cell number,[1]; [18],0.99
same,activity remaining,[2],123% (inactive)
COc1cc2c(cc1OC)[C@@]13CCN4CC5=CCOC6CC(=O)N2C1[C@H]6[C@H]5C[C@H]43 (stereo not given in full),parasite load remaining,[5],97.7% (inactive) and 56.5% (inactive)
same,viability,[5],63.5% and 87.4%
same,red/green cell ratio (normalised),[1],1.35 (inactive)
same,red/green cell ratio (normalised),[1]; [16],0.96 (inactive)
same,normalised cell number,[1]; [17],1.05 and 0.91
same,normalised cell number,[1]; [18],1.02 and 1.23
same,activity remaining,[2],105% (inactive)
same,fold change,[12]; stronger effect = lower value,0.942 (inactive)
same,fold change,[12]; measured here: relative caspase fold change +Dox/-Dox,2.52
same,cell count,"[12]; measured here: total cells with miR-34 induction, stronger effect = lower value",11600
same,cell count,[12]; measured here: total cells without miR-34 induction,12300
CC1(C)CC(=O)C(Cl)C(=O)C1,red/green cell ratio (normalised),[1]; [16],0.82 (inactive)
same,normalised cell number,[1]; [17],1.28
same,normalised cell number,[1]; [18],1.05
c1ccc(S[C@@H]2OC3COC(c4ccccc4)OC3[C@H]3NC32)cc1 (stereo not given in full),red/green cell ratio (normalised),[1]; [16],0.98 (inactive)
same,normalised cell number,[1]; [17],1.08
same,normalised cell number,[1]; [18],1.06
CC(C)[C@@H]1CC[C@](O)(CCl)[C@@H]2C(=O)OCC(C(=O)O)=C[C@H]21,red/green cell ratio (normalised),[1]; [16],0.96 (inactive)
same,normalised cell number,[1]; [17],1
same,normalised cell number,[1]; [18],0.96
CC(C)=CCC[C@H](C)[C@H]1CC[C@]2(C)C[C@H]3[C@@H](C(=O)C[C@@]3(C)O)/C(C=O)=C\C[C@@H]12,red/green cell ratio (normalised),[1]; [16],0.95 (inactive)
same,normalised cell number,[1]; [17],0.85
same,normalised cell number,[1]; [18],0.8
CCSCCC(N)C(=O)O (stereo not given),red/green cell ratio (normalised),[1],0.84 (inactive)
same,normalised cell number,[1]; [17],1.26
same,normalised cell number,[1]; [18],1.06
CCC(C)C1C(=O)OC(C(C)C)C(=O)N(C)C(C(C)C)C(=O)OC(C(C)C)C(=O)N(C)C(C(C)C)C(=O)OC(C(C)C)C(=O)N1C (stereo not given),red/green cell ratio (normalised),[1]; [16],0.98 (inactive) and 0.86 (inactive)
same,normalised cell number,[1]; [17],1.02 and 0.67
same,normalised cell number,[1]; [18],1 and 0.58
C[C@@H]1C(=O)OC2[C@H](O)C34[C@@H]5OC(=O)[C@@]3(OC3OC(=O)[C@H](O)[C@@]34[C@H](C(C)(C)C)[C@H]5O)[C@]21O (stereo not given in full),red/green cell ratio (normalised),[1]; [16],1.08 (inactive)
same,normalised cell number,[1]; [17],0.86
same,normalised cell number,[1]; [18],0.93
CN1C[C@H](C(=O)N[C@]2(C)O[C@@]3(O)C4CCCN4C(=O)[C@H](Cc4ccccc4)N3C2=O)C=C2c3cccc4[nH]cc(c34)C[C@H]21 (stereo not given in full),red/green cell ratio (normalised),[1],0.93 (inactive)
same,normalised cell number,[1]; [17],1.08
same,normalised cell number,[1]; [18],1
CC(=O)OC1CC[C@@]2(C)C(CCC3C2CC[C@]2(C)C(C4=CC(=O)OC4)C(OC(C)=O)CC32O)C1 (stereo not given in full),red/green cell ratio (normalised),[1]; [16],0.21 (inactive)
same,normalised cell number,[1]; [17],0.16
same,normalised cell number,[1]; [18],0.03
same,activity remaining,[2],109% (inactive)
Nc1ccc(-c2ccccc2)cc1,red/green cell ratio (normalised),[1]; [16],1.07 (inactive)
same,normalised cell number,[1]; [17],0.96
same,normalised cell number,[1]; [18],1.03
NCCc1c[nH]c2ccc(O)cc12,fluorescence slope change,[13],73.4% (active)
same,period change,[3],-0.28 h (inactive)
same,survival,[4],12.7 (inactive)
same,parasite load remaining,[5],63.9% (inactive) and 71.4% (inactive)
same,viability,[5],113% and 89.1%
same,inhibition,[6],-1% (inactive)
same,fluorescence ratio (interference),[7],1 (inactive)
same,red/green cell ratio (normalised),[1],1.02 (inactive)
same,normalised cell number,[1]; [17],0.95
same,normalised cell number,[1]; [18],0.96
same,remaining activity,[8],97.8% (inactive)
same,remaining activity,[9],107% (inactive)
same,fold fluorescence,[14],4 [at 283.7 µM] (inactive)
same,outcome,[10],inactive
same,z-score,[11]; [19],-0.165 (inactive) and -0.0524 (inactive)
same,z-score,[11]; [20],-0.179 and -0.331
same,z-score,[15],0.29 (inactive) and 0.4 (inactive)
CC1OC(=O)[C@@H](C(C)C)NC(=O)C(C(C)C)OC(=O)[C@H](C(C)C)NC(=O)C(C)OC(=O)[C@@H](C(C)C)NC(=O)C(C(C)C)OC(=O)[C@H](C(C)C)NC(=O)C(C)OC(=O)[C@@H](C(C)C)NC(=O)C(C(C)C)OC(=O)[C@H](C(C)C)NC1=O (stereo not given in full),red/green cell ratio (normalised),[1],0.92 (inactive)
same,normalised cell number,[1]; [17],0.32
same,normalised cell number,[1]; [18],0.29
same,activity remaining,[2],122% (inactive)
C=CCSSCC=C,red/green cell ratio (normalised),[1],1.09 (inactive)
same,normalised cell number,[1]; [17],0.87
same,normalised cell number,[1]; [18],0.95
same,activity remaining,[2],94.6% (inactive)
N#Cc1c(Cl)nc(NC2CC2)c2ccccc12,red/green cell ratio (normalised),[1]; [16],0.69 (inactive)
same,normalised cell number,[1]; [17],1.32
same,normalised cell number,[1]; [18],0.91
CN1C2CC(=O)CC1[C@H](O)C2 (stereo not given in full),red/green cell ratio (normalised),[1]; [16],0.81 (inactive)
same,normalised cell number,[1]; [17],1.25
same,normalised cell number,[1]; [18],1.01
C[C@]12[C@H](O)CC3C(CC[C@@H]4C[C@@H](O)CC[C@]34C)[C@@]1(O)CC[C@@H]2C1=CC(=O)OC1 (stereo not given in full),red/green cell ratio (normalised),[1],0.53 (inactive)
same,normalised cell number,[1]; [17],0.38
same,normalised cell number,[1]; [18],0.2
